Rows were chosen to be rich in hits. Some 4.1% of all compounds tested hit in one or more screens of this group.
hcDAF-12 act: H. contortus DAF-12 nuclear receptor activators, primary screen, cell-based, luminescence, HEK293, lit1-tk-luc reporter | HEK293 hcDAF-12 lit1-tk-luc reporter; 0% DMSO, 100% Δ7-dafachronic acid | activation, % at 6.8 µM | hit rate 1.4% among 370,000;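 active = activation above the mean of all tested compounds plus 3 SD, cut at about 5.5% in these data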
DAX1 inh-1: DAX1 (NR0B1) inhibitors, primary screen, cell-based, HEK293, Gal4-DAX1, luciferase luminescence; Nuclear receptor subfamily 0 group B member 1 (Homo sapiens), P51843; HEK293 Gal4-DAX1 luciferase reporter; inhibition, % at 6.75 µM; hit rate 0.99% among 340,000; AID 504766, 2011;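 active = inhibition above the mean over all tested compounds plus 3 SD, cut at about 4.2% in these data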;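 also: inhibition shows as a rise in luminescence from relieved DAX1 repression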
ssDAF12 agonist: S. stercoralis DAF-12 nuclear receptor activators, primary screen, cell-based, luminescence, HEK293, GRIP1 co-expression, lit1-tk-luc. HEK293 ssDAF-12/GRIP1 lit1-tk-luc reporter; % of 3 µM dafachronic acid response. hit rate 1% among 370,000. AID 652126, 2013. activation, % at 6.8 µM;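 active = activation above the mean over all tested compounds plus 3 SD, cut at about 0.9% in these data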
hgDAF12 agonist: H. glycines DAF-12 receptor agonists, primary screen, cell-based, luminescence, HEK293, GAL4 fusion, UAS-luciferase. Nuclear hormone receptor DAF-12 (Heterodera glycines), GAL4 fusion. HEK293 GAL4-hgDAF12 UAS-luciferase reporter, agonist luminescence; normalized to butyrate control. activation, % at 6.8 µM. hit rate 1.8% among 370,000. AID 687014, 2013;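 active = activation above a cutoff set at the mean of all screened compounds plus 3 SD, cut at about 10% in these data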
DAX1 inh-2: DAX1 (NR0B1) inhibitors on StAR promoter, primary screen, cell-based, luminescence, SF-1 (NR5A1), full-length DAX-1; inhibition, % at 6.8 µM; hit rate 1.1% among 370,000; HEK293T StAR-luciferase reporter, SF-1/DAX-1 repression relief; AID 652010, 2013;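 active = inhibition above the mean over all tested compounds plus 3 SD, cut at about 3.6% in these data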;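 also: higher inhibition means more luminescence from relief of DAX-1 repression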
DAX1 inh confirm: DAX1 (NR0B1) inhibitors relieving SF-1 repression, confirmation, cell-based, luminescence, HEK293T, full-length DAX-1, SF-1 activated StAR promoter; shares compounds with DAX1 inh-2; HEK293T StAR-promoter luciferase reporter, SF-1/DAX-1 repression; inhibition, % at 6.8 µM; hit rate 87% among 2,400;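 active = inhibition above the average of every tested compound plus 3 SD, cut at about 3.8% in these data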
Target sequence (P51843 whole entry, looked up): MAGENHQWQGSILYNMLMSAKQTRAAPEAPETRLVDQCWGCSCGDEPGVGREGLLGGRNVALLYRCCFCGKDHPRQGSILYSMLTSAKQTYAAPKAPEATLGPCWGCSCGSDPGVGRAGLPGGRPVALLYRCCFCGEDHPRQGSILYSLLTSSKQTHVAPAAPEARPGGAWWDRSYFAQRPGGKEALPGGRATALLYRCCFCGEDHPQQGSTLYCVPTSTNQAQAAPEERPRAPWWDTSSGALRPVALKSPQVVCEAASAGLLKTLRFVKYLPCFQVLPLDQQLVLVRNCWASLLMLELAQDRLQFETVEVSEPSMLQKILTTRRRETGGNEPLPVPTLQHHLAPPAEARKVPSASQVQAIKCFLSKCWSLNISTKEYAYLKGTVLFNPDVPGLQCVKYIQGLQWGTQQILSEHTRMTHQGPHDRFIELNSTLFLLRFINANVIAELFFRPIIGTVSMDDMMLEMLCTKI
SF1 AF2mut Luc: StAR reporter signal changes without DAX1, counter-screen for DAX1 inhibitor project, cell-based, luminescence, AF-2 mutant SF-1, transactivation | shares compounds with DAX1 inh-2 | HEK293 StAR-luciferase, SF-1 AF2 mutant | inhibition, % at 6.8 µM | hit rate 78% among 2,400 | AID 652136, 2013;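 active = inhibition above the mean of all tested compounds plus 3 SD, cut at about 3% in these data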
A number is an active result; - = inactive; . = not tested or not shown.

SMILES	hcDAF-12 act	DAX1 inh-1	ssDAF12 agonist	hgDAF12 agonist	DAX1 inh-2	DAX1 inh confirm	SF1 AF2mut Luc
O=C(O)c1ccccc1-c1ccccc1C(=O)Nc1ccc(-c2nc3cc(Cl)ccc3o2)cc1	-	-	-	-	-	.	.
Cc1c(OCC(=O)NCCN2CCOCC2)ccc2c(-c3ccccc3)cc(=O)oc12	-	-	-	-	-	.	.
Cc1cccc(C(=O)Nc2nc3ncccn3c2-c2ccc(F)cc2)c1	-	.	-	-	-	.	.
O=C(Nc1ccc2ccccc2c1)c1cccnc1	-	-	-	-	4.7	11.2	7.7
C[C@H](CO)N1C[C@H](C)[C@@H](CN(C)C(=O)Nc2ccc(N3CCN(C)CC3)cc2)OCc2cn(nn2)CCCC1=O	-	.	-	-	-	.	.
O=C(NCC1(N2CCCCC2)CCCCC1)c1cccc(NS(=O)(=O)c2ccccc2)c1	-	-	-	-	6.9	8.3	4.1
Nc1ccc(-c2nc3ccccc3[nH]2)cc1	-	-	-	10.6	5.2	9.9	6.8
CN1CCN(C(=O)c2cc(COc3ccccc3)on2)[C@@H](c2ccccc2)C1	-	-	1.1	11	5.8	6.0	-
S=C(NCc1ccccc1)NN1CCOCC1	-	-	-	-	-	.	.
COc1ccc(-c2nnc(SCc3cccc(C)c3)n2N)cc1	-	-	-	-	-	.	.
Fc1cccc(C[n+]2csc3ccccc32)c1	-	-	-	-	-	.	.
CCc1cccc2c(C(=O)CN3C(=O)NC4(CCc5ccccc54)C3=O)c[nH]c12 (stereo unspecified)	-	-	-	-	12	5.9	-
CCc1ccc(C(=O)NCC2(c3ccccc3)CCOCC2)o1	-	-	-	13.4	4.6	6.7	3.4
Cc1ccnc(NC(=O)CCNC(=O)c2ccccc2Cl)c1	-	-	-	-	5.0	8.5	5.6
Cc1ccccc1NC(=O)Nc1ccc2c(c1)CCC2	-	-	-	-	5.0	11	5.5
Cc1ccc(Cn2cc(CN3CC(N4CCN(C5CCN(C)CC5)CC4)CS3(=O)=O)nn2)cc1 (stereo unspecified)	-	.	-	-	4.7	-	4.1
CCc1cccc2c(C(=O)CN3C(=O)N(C)C4(CCCCC4)C3=O)c[nH]c12	-	-	-	-	7.9	11	-
O=C(O)C1=CCC(c2ccc(Cl)c(Cl)c2)N(S(=O)(=O)c2ccc(F)cc2)C1c1cccc(F)c1 (stereo unspecified)	-	.	-	-	-	.	.
Cc1ccc(-n2nc3c(Cl)nnc(C)c3c2C)cc1	-	-	-	-	-	.	.
CCOc1ccc(CCNC(=O)c2ccc3[nH]ccc3c2)cc1OCC	-	.	-	-	.	.	.
Cc1nc2cc(NC(=O)c3ccco3)ccc2n1C	-	-	-	12	7.7	11	7.4
O=C(NCc1ccc(F)c(F)c1)C1C2C=CC3(CN(Cc4ccccc4)C(=O)C13)O2 (stereo unspecified)	-	.	-	-	-	.	.
COc1ccc(Cn2ccc3ccc(-c4ccc5ccn(Cc6ccc(C#N)cc6)c5c4)cc32)cc1	-	.	-	-	-	.	.
O=C(CCN1C(=O)/C(=C\C=C\c2ccccc2)SC1=S)Nc1cccc(C(=O)O)c1	-	-	-	-	4.9	6.2	-
CCOc1cc(/C=N/NC(=O)c2ccccn2)ccc1OC(=O)c1ccc(F)cc1	-	-	-	-	6.1	-	4.7
